HCV inh: HCV inhibition; Potency, µM (titrated, usually from 41.8 µM), usual class: inhibitors; Huh7.5.1 HCVcc-Cre infection, luciferase reporter, 44 h; 3.4% of 340,000 active; active = well fitted inhibition curve with a large enough effect; inconclusive = small, poorly fitted or top-dose-only effect, or another doubt; inactive = no such curve, though single readings can be large or run the other way
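Compounds are dispensed onto cells plated 4 h earlier at 1,000 per well, with HCVcc-Cre virus (about 0.5 moi) added next. Following 44 h of culture, luminescent signal is measured for 15 sec after 15 min with substrate at room temperature.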
MARV entry inh: inhibitors of Marburg virus binding or cell entry | Marburg virus pseudotyped entry inhibition, cell reporter | 1.8% of 300,000 active | Potency, µM (top dose mostly 37.8 µM), usual class: inhibitors; calls by dose curve; tested in HEK293 cells
FMDV inh: foot and mouth disease virus antiviral activity; FMDV antiviral cell-based qHTS; Potency, µM (highest dose often 57.9 µM), most hits filed as inhibitors; 1.2% of 410,000 active; AID 1159524; calls by dose curve; tested in HEK293T cells; note: read-out not given here; nearly all actives have a fitted effect of over 45% in size
Shiga inhibitor: blocks Shiga toxin action in Vero cells | Vero cells, Shiga toxin protein synthesis inhibition reporter | inhibition, % at 38.7 µM | 9.2% of 290,000 active; in the data active = inhibition mostly above about 28%, no sharp cut-off; inactive = mostly below about 43%
LASV entry inh: Lassa virus entry inhibition | Lassa virus pseudotype entry inhibition, cell reporter | Potency, µM (highest dose often 37.9 µM), actives largely listed as inhibitors | 1.2% of 300,000 active | AID 540256; calls by dose curve; tested in HEK293 cells; note: nearly all actives have a fitted effect of over 50% in size
Cycloheximide cs: affects cycloheximide protein synthesis inhibition readout, counter-screen; AID 2314; 12% of 300,000 active; max response, %; cell reporter, cycloheximide protein synthesis inhibition counterscreen; in the data active = max response mostly above about 13%, no sharp cut-off; inactive = mostly below about 14%; note: read at 38.3 µM for the half of the compounds with a filed dose
Each line names hits and unclear results; the compound was inactive in the other large screens. A selection: hits, their analogues and other compounds. The true share with any hit is near 13%.

O=C1C2CSCN2C(=O)CN1CCCN1CCN(C(c2ccccc2)c2ccccc2)CC1 (stereo not drawn)	MARV entry inh inconclusive, LASV entry inh inconclusive
CSc1cccc(NC(=O)CN(c2cc(C)ccc2C)S(C)(=O)=O)c1	none
Nc1nn(-c2ccccc2)nc1C(=O)OCc1ccccc1F	Cycloheximide cs 31 (no result: HCV inh, MARV entry inh, FMDV inh, LASV entry inh)
Cc1cccn2cc(CCNS(=O)(=O)c3cccs3)nc12	MARV entry inh inconclusive, LASV entry inh inconclusive, Cycloheximide cs 21
COc1cc(OC)c(NC(=O)C2CCN(C(=O)c3sc4nc[nH]c(=O)c4c3C)CC2)cc1Cl	LASV entry inh inconclusive (no result: HCV inh, MARV entry inh, Shiga inhibitor, Cycloheximide cs)
Cc1cccc(C)c1OCC(=O)Nc1nnc(C2CCCO2)s1 (stereo not drawn)	LASV entry inh inconclusive
O=C(/C=C/c1cccc([N+](=O)[O-])c1)OCC1CCCO1 (stereo not drawn)	Shiga inhibitor 25.6, Cycloheximide cs 11.4 (no result: MARV entry inh, LASV entry inh)
C=CCNC(=O)/C(C#N)=C/c1c(C)nn(-c2ccccc2)c1Cl	HCV inh inconclusive, MARV entry inh 7.9µM
O=C(/C=C/c1ccc(-c2cccc([N+](=O)[O-])c2)o1)N1CCOCC1	HCV inh inconclusive, MARV entry inh inconclusive, Shiga inhibitor 146, Cycloheximide cs 31
Cc1ccccc1-n1nnnc1SCc1csc(-c2ccccc2)n1	HCV inh inconclusive, MARV entry inh inconclusive, LASV entry inh 13µM
CS(=O)(=O)n1nc(-c2ccccc2)nc1N	none (no result: FMDV inh)
N#C/C(=C\c1coc2ccc(O)cc2c1=O)C(=O)Nc1nc2ccccc2s1	HCV inh inconclusive, FMDV inh inconclusive, Shiga inhibitor 86.1, Cycloheximide cs 31.6 (no result: MARV entry inh, LASV entry inh)
N#Cc1cc2c(nc1SCC(=O)N1CCCCC1)CCCCC2	Shiga inhibitor 99.6, Cycloheximide cs 61.0
CCN1CCCC1CNC(=O)c1ccc(N2CCOCC2)c(NS(=O)(=O)c2ccc(OC)cc2)c1 (stereo not drawn)	MARV entry inh inconclusive
COc1ccc(CNC(=O)C(CC(C)C)NS(=O)(=O)c2ccc3c(c2)CCN3C(C)=O)cc1 (stereo not drawn)	none (no result: HCV inh, Shiga inhibitor, Cycloheximide cs)
CCCCNC(=O)CSc1nc(O)cc(=O)n1C1CCCC1	none
CCOc1ccc(S(=O)(=O)N2CCCC(C(=O)NCc3cccnc3)C2)cc1C (stereo not drawn)	LASV entry inh inconclusive
O=C(COC(=O)c1ccc2ncsc2c1)NCc1cccc(Cl)c1	none (no result: MARV entry inh, Shiga inhibitor, LASV entry inh, Cycloheximide cs)
CCc1cccc(C)c1NC(=O)CN1C(=O)c2cccc3cccc1c23	LASV entry inh inconclusive (no result: HCV inh, Shiga inhibitor, Cycloheximide cs)
Cc1ccnc(Sc2ccc([N+](=O)[O-])cn2)n1	Cycloheximide cs 10 (no result: MARV entry inh, LASV entry inh)
CN(Cc1cccc(-n2cccn2)c1)C(=O)CCc1nnc(C2CCCCC2)o1	MARV entry inh inconclusive, Shiga inhibitor 55, Cycloheximide cs 40
COc1cc(/C=N/NC(=O)NC2CCCCC2)ccc1O	Shiga inhibitor 43, LASV entry inh inconclusive, Cycloheximide cs 14
O=C(Nc1ncccn1)c1cccc(F)c1	Shiga inhibitor 21, Cycloheximide cs 11 (no result: MARV entry inh, LASV entry inh)
Cc1cccc(NS(=O)(=O)c2ccc(C)c(C(=O)OCC(=O)Nc3cc(C)on3)c2)c1	MARV entry inh inconclusive, LASV entry inh 4.5µM
Cc1c(Cl)cccc1Nc1nc(N)nc(CSC(=S)N2CCOCC2)n1	LASV entry inh inconclusive, Cycloheximide cs 39.5
O=C(COC(=O)CNC(=O)c1ccc(Cl)cc1Cl)NCc1ccco1	MARV entry inh 2.82µM, LASV entry inh inconclusive (no result: Shiga inhibitor, Cycloheximide cs)
Cc1[nH]n(-c2ccccc2)c(=O)c1/C=N/c1ccccn1	none
O=C(CSc1nc2ccsc2c(=O)n1NC(=O)c1ccccc1)NCc1ccco1	LASV entry inh inconclusive
CCC(C)c1ccc(NC(=O)CC(C)=O)cc1 (stereo not drawn)	MARV entry inh inconclusive, Cycloheximide cs 20.6
COc1ccc(/C=C/C(=O)NCc2cccnc2)cc1	none
COCC1CCN(C(=O)c2ccc3oc(C(C)C)nc3c2)C1 (stereo not drawn)	none (no result: HCV inh, MARV entry inh, Shiga inhibitor, LASV entry inh, Cycloheximide cs)
C#CCOS(=O)OC1CCCCC1Oc1ccc(C(C)(C)C)cc1 (stereo not drawn)	none (no result: HCV inh, MARV entry inh, Shiga inhibitor, LASV entry inh, Cycloheximide cs)
O=C(O)c1ccc2c3n(nc2c1)-c1ccc(Cl)cc1CO3	FMDV inh 7.94µM, Shiga inhibitor 53.6, Cycloheximide cs 42.1 (no result: MARV entry inh, LASV entry inh)
Cc1ccc(S(=O)(=O)N2CCN(C(=O)Cn3c(=O)oc4ccccc43)CC2)cc1	MARV entry inh inconclusive (no result: Shiga inhibitor, Cycloheximide cs)
Cc1ccc(/C(O)=C2\C(=O)C(=O)N(C)C2c2ccccc2[N+](=O)[O-])cc1 (stereo not drawn)	Cycloheximide cs 36.9 (no result: Shiga inhibitor)
Cc1ccc(NC(=O)CCS(=O)(=O)c2ccc3c(c2)NC(=O)C(C)S3)nc1 (stereo not drawn)	none (no result: MARV entry inh, LASV entry inh)
Cc1cnc(C(=O)OCC(=O)c2ccc(Cl)cc2)cn1	none (no result: MARV entry inh, LASV entry inh)
COc1ccc(NC(=O)Nc2ccc(OC)cc2)cc1	Shiga inhibitor 67, Cycloheximide cs 22
Fc1cnc(Cl)nc1N1CCN(c2ccccc2)CC1	none
Cc1nc2c3ccccc3nc(SCC(=O)c3ccc(Cl)cc3)n2n1	HCV inh 25.1µM, FMDV inh inconclusive
N/C(=N\OC(=O)c1ccc([N+](=O)[O-])cc1)c1ccc(Br)cc1	HCV inh inconclusive (no result: Shiga inhibitor)
O=C(NCC1CCCN(C2Cc3ccccc3C2)C1)c1cccs1 (stereo not drawn)	none (no result: MARV entry inh, LASV entry inh)
O=S(=O)(c1ccccc1)N(CC(O)Cn1c2ccccc2c2ccccc21)c1ccccc1 (stereo not drawn)	HCV inh inconclusive, MARV entry inh inconclusive, FMDV inh inconclusive, LASV entry inh inconclusive
CC(=O)Nc1ccc(/C=N/N2CCCCC2)cc1	Shiga inhibitor 116, Cycloheximide cs 44
COc1ccc(CCNC(=O)C2CCC(=O)N2CCc2ccccc2)cc1OC (stereo not drawn)	Shiga inhibitor 124.9, Cycloheximide cs 25.7 (no result: MARV entry inh, LASV entry inh)
Cc1ccc(S(=O)(=O)n2nccc2-c2c(-c3ccc(Cl)cc3)noc2C)cc1	HCV inh 14µM, MARV entry inh inconclusive, LASV entry inh inconclusive
O=C(CC1(O)C(=O)Nc2ccccc21)c1ccc(-n2cnnn2)cc1 (stereo not drawn)	MARV entry inh inconclusive, Cycloheximide cs 23.9
Cc1c(NS(=O)(=O)c2ccc(Cl)c(C(=O)OC(C)C(=O)NCc3ccco3)c2)c(=O)n(-c2ccccc2)n1C (stereo not drawn)	none
COC1=C[C@H](C(=O)NC2CCN(Cc3ccccc3)CC2)C(C)C(c2ccccc2)CC1=O (stereo partly drawn)	none (no result: HCV inh, FMDV inh, Shiga inhibitor, LASV entry inh, Cycloheximide cs)
OCc1ccccc1OCCCOc1cccc2cccnc12	Shiga inhibitor 53.2, Cycloheximide cs 26.3
CC(C)(C)OC(=O)N1CCC(C(=O)Nc2cccc(C(=O)NCCCCc3ccccc3)c2)CC1	HCV inh inconclusive, FMDV inh 18µM (no result: MARV entry inh, Shiga inhibitor, LASV entry inh, Cycloheximide cs)
O=C(Cc1ccc2c(c1)OCO2)NN=Cc1ccc([N+](=O)[O-])o1	HCV inh 10µM, MARV entry inh 10µM, LASV entry inh inconclusive (no result: Shiga inhibitor, Cycloheximide cs)
Cc1cc(C(=O)NC(C)c2ccncc2)no1 (stereo not drawn)	LASV entry inh inconclusive
O=C(c1ccc(CN2CCOCC2)cc1)N1CCN(c2cccc(Cl)c2)CC1	MARV entry inh inconclusive, FMDV inh inconclusive
O=C(Nc1ccc2ccccc2n1)c1ccc(Cl)cc1	HCV inh inconclusive, MARV entry inh inconclusive, Shiga inhibitor 67, LASV entry inh inconclusive, Cycloheximide cs 50
CC(=O)Nc1ccc(S(=O)(=O)c2ccnc3cc(Cl)ccc23)cc1	FMDV inh 32µM (no result: HCV inh, MARV entry inh, Shiga inhibitor, LASV entry inh, Cycloheximide cs)

Screens as filed in PubChem BioAssay.
